From the supplement of paper PMC3334620
In all, about 33,000 sequences were measured (“E-score (-0.5 to 0.5)”: median about -0.054, highest 2% from about 0.35 on). For the sample, the highest values were picked, then their nearest neighbours and some sequences at random.

Each sequence was assayed against T1, Stb5 (UniProt P38699) (assay: PBM E-score (8-mer binding enrichment) (E-score (-0.5 to 0.5)); higher = stronger / more preferred TF binding). Conditions: protein concentration: 200 nM; construct: GST-full length.
T1 sequence: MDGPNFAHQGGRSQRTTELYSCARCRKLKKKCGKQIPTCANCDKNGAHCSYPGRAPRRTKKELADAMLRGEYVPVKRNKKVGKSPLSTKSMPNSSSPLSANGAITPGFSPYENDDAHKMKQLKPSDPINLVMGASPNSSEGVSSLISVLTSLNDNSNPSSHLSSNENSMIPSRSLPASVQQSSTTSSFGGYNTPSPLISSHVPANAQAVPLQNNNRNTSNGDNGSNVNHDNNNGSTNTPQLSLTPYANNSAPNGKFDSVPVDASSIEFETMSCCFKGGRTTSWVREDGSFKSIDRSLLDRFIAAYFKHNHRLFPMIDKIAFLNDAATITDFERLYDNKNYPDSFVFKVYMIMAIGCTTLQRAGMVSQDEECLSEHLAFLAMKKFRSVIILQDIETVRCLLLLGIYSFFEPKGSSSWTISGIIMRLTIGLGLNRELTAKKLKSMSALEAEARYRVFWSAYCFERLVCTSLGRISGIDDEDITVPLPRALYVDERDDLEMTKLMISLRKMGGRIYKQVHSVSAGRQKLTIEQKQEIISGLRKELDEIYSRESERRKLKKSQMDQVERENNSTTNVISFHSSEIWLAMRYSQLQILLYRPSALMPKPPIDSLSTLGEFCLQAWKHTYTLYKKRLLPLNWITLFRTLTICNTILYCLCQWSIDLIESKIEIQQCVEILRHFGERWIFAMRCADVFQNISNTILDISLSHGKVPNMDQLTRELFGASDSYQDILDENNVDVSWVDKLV
Description: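 Universal 'all 10-mer' protein binding microarrays (Agilent AMADID 015681) probed with GST-tagged S. cerevisiae TFs (full-length or DBD) made by in vitro transcription/translation (PURExpress), about 100-200 nM. Bound TF was detected with fluorescent anti-GST. Each ungapped 8-mer (which stands for itself and its reverse complement) is scored by the PBM enrichment score (E-score), a modified Wilcoxon-Mann-Whitney statistic from -0.5 to +0.5, computed with the Universal PBM Analysis Suite. Scale: above 0.35 generally sequence-specific binding.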

Row | Sequence | PBM E-score
1 | GAAGTTCA | -0.189
2 | CCCGGTGC | 0.315
3 | ACCCCCTC | -0.265
4 | GCCCCTAC | 0.076
5 | AGTATTAC | 0.0335
6 | GAACCCGA | 0.0501
7 | CTTATCAA | -0.125
8 | AAAGTCTC | -0.145
9 | ACTGTATG | -0.0542
10 | CGGCGGAA | 0.348
11 | CGCCGGCC | 0.391
12 | ACTCCGCT | 0.392
13 | GCCCGTTA | 0.228
14 | GGGCGGAA | 0.241
15 | GGGCGCCC | 0.147
16 | AAACCGCT | 0.0494
17 | CCCCGCCC | 0.43
18 | GCAGACTA | -0.158
19 | GCGACTCA | -0.156
20 | ACTGCTTG | -0.185
21 | AATCCCAT | -0.042
22 | ATGTCCGC | 0.443
23 | CAATCCGG | 0.167
24 | AGTGTTAC | -0.0686
25 | AAGTCCGC | 0.46

Row | Sequence | PBM E-score
26 | AGGCCACC | -0.188
27 | GCAAAAGA | -0.0404
28 | ATTAAGAA | 0.0289
29 | CACCGTCC | 0.407
30 | AGGGCATA | -0.0797
31 | GTCTTAAA | 0.179
32 | GATGGGTA | -0.205
33 | CAGCGGAA | 0.164
34 | ACTCTTTG | -0.24
35 | ATCTGGCC | 0.0703
36 | CGGCATCA | 0.387
37 | CAACCGTC | -0.0245
38 | ATAAAGCC | 0.359
39 | GTGAAGCA | -0.165
40 | CACCGATC | 0.359
41 | ACGCCTAG | -0.0889
42 | CGGGAATA | 0.456
43 | CAGCAATA | -0.0729
44 | GGGTTTTA | 0.322
45 | GGCGGGAA | 0.287
46 | GCCGCTAA | 0.296
47 | AGCGGCGC | 0.363
48 | GGGCGGCA | 0.323
49 | AGACCGAT | 0.272
50 | CCCTCGAA | -0.222

Row | Sequence | PBM E-score
51 | AGCTAACG | 0.00522
52 | ATACCGTC | 0.357
53 | CCCGGACA | 0.315
54 | AGTACCCG | 0.0305
55 | ATAACTCG | 0.0637
56 | AAAGCCCC | 0.246
57 | CCCTCCGA | 0.0129
58 | CGGCCTCC | 0.129
59 | GGTGATCA | 0.0514
60 | ACAAAGAG | -0.148
61 | ACGGTTGA | -0.165
62 | AAAGCCCT | -0.125
63 | TAATAAGA | 0.0281
64 | CGGCGCCA | 0.377
65 | CTCCTCTC | -0.308
66 | CCATAACG | -0.0562
67 | AGACCGCG | 0.297
68 | AAGGGGAA | -0.188
69 | CCCAACCA | -0.0714
70 | ATAGCCGA | 0.216
71 | ATTCCGAC | 0.254
72 | AATGACCT | -0.0215
73 | TTCTCAAA | -0.128
74 | ACCGCTGA | 0.255
75 | ATTCGCCC | 0.125

Row | Sequence | PBM E-score
76 | CGGATTTA | 0.452
77 | TCGACCCA | -0.256
78 | AATACCGC | 0.454
79 | GCTGGCCC | -0.184
80 | GTGTCCGA | 0.231
81 | AGGCGGCA | 0.238
82 | ATCTCCGC | 0.406
83 | ACCGACGA | 0.354
84 | ACTCGGGG | 0.185
85 | AACGGTGC | 0.332
86 | AGCTGTTC | -0.207
87 | AAATCGCG | -0.0128
88 | CGGGATTA | 0.471
89 | TATGTCCA | 0.133
90 | AACCCCAT | 0.156
91 | CGGCGGCC | 0.242
92 | CAGCGGCG | 0.326
93 | ATTCCGTG | 0.00715
94 | CCCATGGG | -0.194
95 | CCCCGGTA | 0.298
96 | GATCTACC | -0.0916
97 | GGCCTCCC | -0.0321
98 | AACCCGCT | 0.222
99 | CGTCATGA | -0.0111
100 | TAAAACTA | -0.0104

Row | Sequence | PBM E-score
101 | CGGCATGA | 0.367
102 | ACCACCGA | 0.357
103 | AATCTCCC | -0.0498
104 | AGTGATAC | -0.128
105 | CTGAATCA | -0.177
106 | ACCGCCCG | 0.345
107 | GGGCCGAC | 0.355
108 | AGGCGGGC | 0.275
109 | AGCGCCCG | 0.198
110 | GAACCCGC | 0.199
111 | CGTTTGCA | 0.0334
112 | GAAGAATA | -0.123
113 | AGTACCAG | -0.0537
114 | AAAGCACC | 0.311
115 | ACCGTCCA | 0.242
116 | CAACCCGC | 0.169
117 | CTGGCCTC | -0.252
118 | CGGCAGTC | 0.11
119 | CTAACACC | 0.401
120 | GCCGGACA | 0.401
121 | AAGCCGCT | 0.134
122 | CACCGTCG | 0.373
123 | AGACCAGG | -0.149
124 | CCCGCTAA | 0.261
125 | GAACCGAC | 0.225

Row | Sequence | PBM E-score
126 | TTATAGAA | -0.0532
127 | AAGACCAT | -0.18
128 | ATGCCGGA | 0.373
129 | CCGCCGGC | 0.421
130 | AATATCCC | 0.291
131 | AGCAGTTA | -0.194
132 | ACGCTCCG | 0.174
133 | ACCGATAG | 0.167
134 | ACACCGCT | 0.419
135 | GCACCCGA | 0.0572
136 | CACCGGTA | 0.408
137 | TGCGGTAA | 0.278
138 | CACCGACA | 0.44
139 | GCCCGCTA | 0.233
140 | GGGGTGCA | 0.0203
141 | GCCCAAGA | -0.114
142 | TACCGCTA | 0.306
143 | AGGTCCGG | 0.382
144 | AGACCGCT | 0.345
145 | CCGACGCG | 0.378
146 | AACAGCGA | 0.235
147 | AGGGCCTA | 0.0959
148 | ATACACCA | -0.0712
149 | ACACAGAG | -0.0564
150 | CGAAGAGA | -0.138

Row | Sequence | PBM E-score
151 | GAGTCCCC | -0.12
152 | AAGCCCAT | -0.0309
153 | ACCCCGAA | 0.37
154 | ACCGCTAT | 0.33
155 | GCGGCACC | 0.353
156 | AACCGCGG | 0.347
157 | AAGGCCCG | 0.359
158 | ATCCGCCC | 0.218
159 | CACGCCGG | 0.268
160 | GGGTCCGA | 0.332
161 | AAAGGCCG | 0.446
162 | CATATCCG | 0.15
163 | AGGGCCCT | -0.173
164 | CAGAGTAC | -0.0917
165 | AGCCCGAT | 0.328
166 | GAGATACC | 0.168
167 | ATAAGTCG | 0.15
168 | GTGAGCAA | -0.0477
169 | CCGCTACA | 0.262
170 | GAGTTCGC | 0.0473
171 | CCGGTGAC | 0.292
172 | CGCCCCGA | 0.328
173 | CCGTGAGC | 0.196
174 | CCGATGCG | 0.339
175 | AGAGTTTA | -0.0332

Row | Sequence | PBM E-score
176 | CTTACCGC | 0.193
177 | TAGACCAA | -0.239
178 | ATGTTCCG | 0.249
179 | AACCTCCT | -0.234
180 | ATAACGAG | -0.103
181 | AACGGGGT | 0.373
182 | TGACCTAA | -0.117
183 | ACCCCGAC | 0.444
184 | CGGTGTGC | 0.219
185 | GGGGTTAA | 0.404
186 | AGCCTGCC | -0.229
187 | CCAAGAGG | -0.138
188 | AGCGATGA | 0.0899
189 | CGCATCTC | -0.00684
190 | AACGACAG | -0.205
191 | CGGTCCGA | 0.389
192 | CGTTTGGC | 0.0428
193 | AATCCTAG | -0.0194
194 | AAACCGAC | 0.222
195 | AGCCGATC | 0.0924
196 | ACCTGAAA | -0.098
197 | AATCGGTC | 0.234
198 | GGCAGTAA | 0.256
199 | AGGCCGAT | 0.295
200 | AACTCCGG | 0.436

Row | Sequence | PBM E-score
201 | AGCCGCCT | 0.0174
202 | ATGCGGTA | 0.243
203 | TAAGCGGA | 0.209
204 | AAATTCGA | 0.0745
205 | ATAAATCG | 0.0618
206 | CTCACCGC | 0.164
207 | CCCCGAGG | 0.148
208 | AACGGACC | 0.38
209 | AGAAGCCT | -0.0816
210 | AAAACGTC | -0.179
211 | ACGTCGGA | 0.264
212 | GACCGGCC | 0.29
213 | AGGAGGTA | -0.0118
214 | AGCTATTC | -0.0735
215 | CCACCGTC | 0.246
216 | ATAACGCG | 0.0524
217 | CGGCCGAC | 0.205
218 | CGGACCGC | 0.298
219 | GCTTTTAC | 0.265
